# Measured values reported in PubChem BioAssay (NCI).
# About 83,000 compounds went through this panel and 20% of them were active in at least one assay; those are over-represented in the sample as a whole.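 For each line, cells grew in 96-well plates with the test compound present at a single concentration for 48 hours.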 Active and inactive are the calls of the source.
# Tested on: NCI-H226 lung
# Assay: NCI-60 one-dose screen, 48 h (100 = growth as untreated, 0 = no growth, -100 = all killed)
# Conditions: 10 µM unless noted
# Description: Growth inhibition of the NCI-H226 human Non-Small Cell Lung tumor cell line is measured as a screen for anti-cancer activity. Cells are grown in 96 well plates and exposed to the test compound for 48 hours. Compounds are tested at a single concentration, which is 10^-5 M for most compounds. The reported endpoint is percent growth (GI% or GIPRCNT), where numbers from 0 - 100% represent growth inhibition, and numbers from -100% - 0 represent cell death. For example, a value of 40 represents 60% growth inhibition. A value of 0 means no net growth occurred over the course of the experiment. A value of -40 indicates 40% of cells at the beginning of the experiment died by the end of the experiment. A value of -100 means all cells are dead at the end of the experiment.
# NCI-60 Human Tumor Cell Lines Screen was performed using the standard one-dose NCI protocol, which is described in more detail at https://dtp.cancer.gov/discovery_development/nci-60/default.htm.
# Compounds with GIPRCNT values below 10 were considered active. Activity score was based on GIPRCNT using the following formula: […]
# Score is 0 for GIPRCNT values of 100 or above, 50 for GIPRCNT values of 0, and 100 for GIPRCNT values of -100.
row,Compound,growth
1,Cc1nc2c(=O)[nH]c(SCC(=O)Nc3cccc(F)c3)nc2[nH]c1=O,98.8% (inactive)
2,CCSc1nc(NC)c2cc(-c3ccc(C(F)(F)F)cc3)ccc2n1,93.3% (inactive)
3,Brc1ccc2[nH]cc(-c3nonc3-c3c[nH]c4ccccc34)c2c1,66.7% (inactive)
4,CC[C@]12C=CCN3CC[C@@]4(c5cc(NC(=O)CCC(=O)OCc6cn(Cc7ccc(F)cc7)nn6)c(OC)cc5N(C)[C@H]4[C@@](O)(C(=O)OC)[C@@H]1OC(C)=O)[C@@H]32,95.2% (inactive)
5,COc1ccc(C(c2cc(OC)c(OC)c(OC)c2)N2CCN(c3ccccc3)CC2)cc1 (stereo not given),101% (inactive)
6,COc1cc2oc(-c3cccc(NC(=O)c4cccc(Br)c4)c3)cc(=O)c2c(OC)c1OC,73.7% (inactive)
7,Cc1cc(N)c2cc(NC(=O)/C=C\c3ccccc3Cl)ccc2n1,-70.7% (active)
8,COC(=O)c1c2c(c(C)[n+]([O-])c1C)C(=O)C=C(NCc1ccc(Br)cc1)C2=O,-42.9% (active)
9,O=C1CC(N2C(=O)/C(=C/C(Cl)=C\c3ccc([N+](=O)[O-])cc3)SC2=S)C(=O)N1c1ccc(Cl)cc1 (stereo not given),95.5% (inactive)
10,Cc1nnc(-n2c(O)cc(=O)n(-c3ccccc3)c2=S)nc1/C=C/c1ccc(N(C)C)cc1,61.2% (inactive)
11,CO[C@]12C=C/C(=C(/C(=O)OCc3cccnc3)C(=O)CCCCCCCC[C@@]3(OC)C=C/C(=C(/C(=O)OCc4cccnc4)C(=O)CCCCCCCC1)O3)O2,-45.6% (active)
12,COc1cccc(/C=C/C(=O)c2cc3c(N)c(C(=O)Nc4ccccc4)sc3nc2C)c1,55.3% (inactive)
13,O=C(Nn1c2c(sc1=NCc1ccccc1)C(=O)c1ccccc1C2=O)c1cc2ccc1CCc1ccc(cc1)CC2,66.3% (inactive)
14,CN1CCN(C(=O)OCc2ccc3c(Cl)cc(Cl)c(O)c3n2)CC1,98.3% (inactive)
15,O=C1C(Cl)=C(Nc2ccc(O)cc2)C(=O)N1Cc1ccc(Cl)cc1,84.5% (inactive)
16,OCCNCCCOc1ccc2ncnc(Nc3ccc(Oc4cccc(C(F)(F)F)c4)c(Cl)c3)c2c1,85.2% (inactive)
17,C#Cc1ccc(NC(=O)c2ccc(/C=C/C(=O)c3nccn3C)cc2)cc1,-35.3% (active)
18,COc1ccc2c(c1)c(-c1noc(C(=O)c3cn(C)c4ccc(Br)cc34)n1)cn2C,93.8% (inactive)
19,Cc1ccc(/C=C2\CN(C(=O)OC(C)(C)C)C/C(=C\c3ccc(C)cc3)C2=O)cc1,84.9% (inactive)
20,CCCCC(=O)c1ccco1,95.1% (inactive)

row,Compound,growth
1,COC(=O)c1cc(-c2ccccc2)[nH]c1N/N=C/c1c(Cl)cccc1Cl,37.9% (inactive)
2,Fc1cc(F)cc(C(c2c[nH]c3ccccc23)c2c[nH]c3ccccc23)c1,103% (inactive)
3,CC1Cc2c(Cl)ncnc2N(C)c2ccc(F)cc21 (stereo not given),94.5% (inactive)
4,Cc1ccc(-c2nc3nc(-c4ccc(F)cc4)nc(N4CCNCC4)c3o2)cc1,116% (inactive)
5,CS(=O)(=O)C1=CN(CCO)C(=O)N2CCCN=C12,96.6% (inactive)
6,CCN(CC)C(=S)SC(SC(=S)N(CC)CC)C(=O)c1nnn(-c2ccc([N+](=O)[O-])cc2)c1C,104% (inactive)
7,CCCCCC(=O)OCC(=O)O[C@@H]1C[C@]2(C(C)C)O[C@@]1(C)[C@@H]1CC[C@@H](C)[C@H]1[C@@H]2OC(=O)/C=C/c1ccccc1,86% (inactive)
8,Clc1ccc2c(c1)N(c1ncnc3ccc(-c4cnc5[nH]ncc5c4)cc13)CC2,24.4% (inactive)
9,CC[C@@H](C(=O)[C@@H](C)[C@@H](O)[C@H](C)[C@@H]1O[C@@H]([C@@H](CC)C(=O)NCCc2ccc(F)cc2)CC[C@@H]1C)C1O[C@]2(C=CC(=O)[C@]3(CC[C@@](C)([C@H]4CC[C@](O)(CC)[C@H](C)O4)O3)O2)[C@H](C)C[C@@H]1C (stereo not given in full),24.2% (inactive)
10,COc1cc(-c2nc(SCC(C)C)nc(Nc3cccc4ccccc34)c2C#N)cc(OC)c1OC,82.5% (inactive)
11,O=C(Nc1ccc(-c2nc(N3CCOCC3)c3cccn3n2)cc1)Nc1cccnc1,-5.75% (active)
12,COC(=O)c1cc(-c2ccc(S(C)(=O)=O)cc2)[nH]c1N/N=C/c1c(Cl)cccc1Cl,47.5% (inactive)
13,Cc1nc2sc(C(=O)Nc3cccc(Cl)c3C)c(N)c2cc1C(=O)c1ccccc1,5.27% (active)
14,Cc1noc(C)c1C(=O)OCc1coc2ccccc2c1=O,84.9% (inactive)
15,CCOC(=O)CNP(=O)(OC[C@@H](Cc1ccccc1)NC(=O)c1cc2ccccc2s1)Oc1ccccc1 (stereo not given in full),93.2% (inactive)
16,O=C1N[C@@H]2NC(=[N+]3CCOCC3)N[C@@H]2N1,94.8% (inactive)
17,C#Cc1cccc(Nc2ncnc3ccc(-c4cnc(N)nc4)cc23)c1,53.2% (inactive)
18,C#CCOc1ccc2ncnc(Nc3ccc(NC(=O)CCl)cc3)c2c1,47.6% (inactive)
19,CN1CCN(c2ccc(C(=O)Nc3cccc(C#Cc4cccc5[nH]nc(N)c45)c3)cc2C(F)(F)F)CC1,15.6% (inactive)
20,CC1=Nc2cnc(Nc3ccc(OCCN4CCCCC4)cc3)nc2Nc2ccccc21,81.3% (inactive)
